Screening data deposited in PubChem BioAssay by Broad Institute.
NOMO-1 viab: STK33 inhibitor candidate reducing NOMO-1 cell viability; NOMO-1 AML viability, CellTiter-Glo luminescence, 72 h; inhibition, % (test concentration not listed); actives 7.5% (n = 37,000); AID 2330; in the data active means inhibition above about 80%; inconclusive means no clear call, values can overlap the other calls
PD-1 reverse act: activators reversing PD-1 mediated T-cell inhibition. primary human CD4 T cells, PD-L1 beads, CellTiter-Glo 96 h. activation, % (concentration not given with the values). 29,000 tested, under 10 active; call rule not given here
STK33 kin inh: inhibitors of human STK33 kinase. Q9BYT3. ADP-Glo luminescence, MBP substrate. inhibition, % at 12.5 µM. actives 0.44% (n = 27,000); in the data active means inhibition above about 20%; inconclusive means no clear call, values can overlap the other calls
Target sequence (Q9BYT3 whole entry, looked up): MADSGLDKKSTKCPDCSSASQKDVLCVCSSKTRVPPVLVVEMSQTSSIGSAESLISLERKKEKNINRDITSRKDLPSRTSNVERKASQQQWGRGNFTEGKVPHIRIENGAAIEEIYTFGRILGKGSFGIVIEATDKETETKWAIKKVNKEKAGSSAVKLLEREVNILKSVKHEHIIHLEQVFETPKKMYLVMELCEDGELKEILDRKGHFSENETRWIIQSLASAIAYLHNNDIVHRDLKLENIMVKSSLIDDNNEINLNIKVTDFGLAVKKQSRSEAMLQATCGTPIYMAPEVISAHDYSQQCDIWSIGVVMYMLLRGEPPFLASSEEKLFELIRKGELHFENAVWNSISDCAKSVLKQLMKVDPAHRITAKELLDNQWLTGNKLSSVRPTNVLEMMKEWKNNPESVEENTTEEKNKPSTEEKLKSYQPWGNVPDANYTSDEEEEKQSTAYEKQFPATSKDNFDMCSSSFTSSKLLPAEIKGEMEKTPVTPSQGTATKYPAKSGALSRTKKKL
Numbers stand for hits. Only a selection was taken, and hits are over-represented in it overall.

C[C@H]1CN([C@@H](C)CO)C(=O)c2cccc(NS(=O)(=O)c3ccc(Cl)cc3)c2O[C@H]1CN(C)C(=O)NC1CCCCC1 was read as NOMO-1 viab inactive and PD-1 reverse act inactive.
For Nc1nc(SCc2nnc(Nc3ccccc3)s2)nc2sc3c(c12)CCC3 the results were NOMO-1 viab inactive and STK33 kin inh inactive.
Screening O=C(CSc1n[nH]c(-c2ccncc2)n1)N1c2ccccc2Sc2ccccc21 returned NOMO-1 viab inactive, PD-1 reverse act inactive and STK33 kin inh inactive.
`COc1cc2c(cc1-c1coc3cc(O[C@@H]4O[C@H](CO)[C@@H](O)[C@H](O)[C@H]4O)ccc3c1=O)OCO2` gave NOMO-1 viab inactive, PD-1 reverse act inactive and STK33 kin inh inactive.
Screening COc1cc2cc(C)nc(Cc3cccc4ccccc34)c2cc1OC returned NOMO-1 viab 86 and PD-1 reverse act inactive.
N#Cc1cccc(CSc2nnc(SCc3cccc(C#N)c3)s2)c1 was read as NOMO-1 viab inactive and PD-1 reverse act inactive.
`O=C(CSc1ccccn1)Nc1ccc(Cl)cc1` gave NOMO-1 viab inactive, PD-1 reverse act inactive and STK33 kin inh inactive.
For O=C(COc1ccc(I)cc1)Nc1cccnc1 the results were NOMO-1 viab inactive, PD-1 reverse act inactive and STK33 kin inh inactive.
For C[C@H]1CN([C@@H](C)CO)C(=O)Cc2cc(NC(=O)Nc3ccc4c(c3)OCO4)ccc2O[C@H]1CN(C)Cc1ccc(C(F)(F)F)cc1 the results were NOMO-1 viab inactive and STK33 kin inh inactive.
C[C@@]12C[C@]3(O)O[C@H](O1)C1(COC(=O)c4ccccc4)[C@H]3C[C@@]12O[C@@H]1O[C@H](COC(=O)c2ccccc2)[C@@H](O)[C@H](O)[C@H]1O was read as NOMO-1 viab inactive, PD-1 reverse act inactive and STK33 kin inh inactive.
COc1ccc(C(Nc2cc(C)ccn2)c2ccc3ccc(C)nc3c2O)cc1 (stereo not given) was read as NOMO-1 viab 99 and STK33 kin inh inactive.
CC(=O)Nc1ccccc1NC(=O)Cc1ccccc1[N+](=O)[O-] was read as NOMO-1 viab inactive, PD-1 reverse act inactive and STK33 kin inh inactive.
`C[C@H]1CN([C@@H](C)CO)C(=O)Cc2cc(N(C)C)ccc2O[C@H]1CN(C)Cc1ccccc1` gave NOMO-1 viab inactive, PD-1 reverse act inactive and STK33 kin inh inactive.
C=C(C(=O)O[C@H]1C/C=C(/C)C[C@H](O)[C@H]2[C@H](C)C(=O)O[C@@H]2/C=C\1C)[C@@H]1CCC(=C)[C@@H]2C[C@H](O[C@@H]3O[C@H](COC(=O)CC(=O)O)[C@@H](O)[C@H](O)[C@H]3O)C(=C)[C@@H]2C1 was read as NOMO-1 viab 105, PD-1 reverse act inactive and STK33 kin inh inactive.
`C[C@@H]1CN([C@H](C)CO)C(=O)Cc2cc(NC(=O)CCN3CCOCC3)ccc2O[C@@H]1CN(C)Cc1ccc(C(=O)Nc2ccccc2N)cc1` gave NOMO-1 viab inactive and PD-1 reverse act inactive.
O=C(/C=C/c1ccc(O)cc1)CC(=O)/C=C/c1ccc(O)cc1 was read as NOMO-1 viab 108, PD-1 reverse act inactive and STK33 kin inh 120.
Cc1oc(-c2cc(Cl)cc(Cl)c2)cc1C(=O)NCc1ccco1 was read as NOMO-1 viab inactive and STK33 kin inh inactive.
For COc1ccc(C(=O)Nc2ccc(Cc3ccc(NC(=O)c4ccc(OC)cc4)c(O)c3)cc2O)cc1 the results were NOMO-1 viab inactive, PD-1 reverse act inactive and STK33 kin inh inactive.
For Cc1n[nH]c(C)c1C(=O)CC1(O)C(=O)Nc2ccc(Br)cc21 (stereo not given) the results were STK33 kin inh inactive.
C[C@H]1CN([C@@H](C)CO)C(=O)c2cccc(NC(=O)NC3CCCCC3)c2O[C@H]1CN(C)Cc1ccc(Cl)c(Cl)c1 was read as NOMO-1 viab inactive and PD-1 reverse act inactive.
`COc1c(O[C@@H]2O[C@H](CO)[C@@H](O)[C@H](O)[C@H]2O)cc2oc(-c3ccc(O)cc3)cc(=O)c2c1O` gave NOMO-1 viab 84, PD-1 reverse act inactive and STK33 kin inh inactive.
C[C@@H]1CN([C@H](C)CO)C(=O)Cc2cc(N(C)C)ccc2O[C@H]1CN(C)Cc1ccccc1 was read as NOMO-1 viab inactive and STK33 kin inh inactive.
c1cc(-c2nc3ccccc3s2)nc(-c2nc3ccccc3s2)c1 was read as NOMO-1 viab inactive and PD-1 reverse act inactive.
Screening Cc1ccc(S(=O)(=O)Nc2cccc3c2O[C@@H](CN(C)Cc2ccc(-c4ccccc4)cc2)[C@@H](C)CN([C@@H](C)CO)C3=O)cc1 returned NOMO-1 viab 91.3 and PD-1 reverse act inactive.
CC(C)COc1ccc(/C(=N\O)c2ccccc2)cc1 was read as NOMO-1 viab inconclusive and PD-1 reverse act inactive.
O=C(c1ccc(F)cc1)n1nc(-c2ccc(Cl)cc2)nc1NCc1ccco1 was read as NOMO-1 viab 104, PD-1 reverse act inactive and STK33 kin inh inactive.
`COC(=O)Nc1nc2ccc(C(=O)c3ccccc3)cc2[nH]1` gave NOMO-1 viab 110 and STK33 kin inh inactive.
`O=C(Nc1nc(-c2ccccc2)nc2c1C(=O)CCC2)c1ccccc1` gave NOMO-1 viab inactive and PD-1 reverse act inactive.
`C[C@@H]1CN([C@@H](C)CO)C(=O)c2cccc(NC(=O)Nc3ccc(C(F)(F)F)cc3)c2O[C@@H]1CN(C)Cc1ccc2c(c1)OCO2` gave NOMO-1 viab 105.7 and PD-1 reverse act inactive.
C[C@H]1CN([C@@H](C)CO)C(=O)Cc2cc(NC(=O)Nc3ccc(F)cc3)ccc2O[C@H]1CN(C)Cc1ccccc1 was read as NOMO-1 viab inactive, PD-1 reverse act inactive and STK33 kin inh inactive.
O=C(COc1ccc(Br)cc1)Nc1cccc(-c2nc3ncccc3o2)c1 was read as NOMO-1 viab inactive, PD-1 reverse act inactive and STK33 kin inh inactive.
For CC12CCC(=O)C=C1CCC1(C)C2(C)CCC2(C)C(C(=O)CO)CCC21C (stereo not given) the results were NOMO-1 viab 94, PD-1 reverse act inactive and STK33 kin inh inactive.
C[C@@H]1CN([C@H](C)CO)C(=O)Cc2cc(NC(=O)Nc3ccccc3)ccc2O[C@H]1CN(C)Cc1ccc(-c2ccccc2)cc1 was read as NOMO-1 viab inactive and PD-1 reverse act inactive.
For Cc1cc(C)c(C)c(S(=O)(=O)NCC(=O)Nc2ccc3c(c2)OCCO3)c1C the results were NOMO-1 viab inactive, PD-1 reverse act inactive and STK33 kin inh inactive.
Screening Cc1nc(-c2c(C(F)(F)F)oc3cc(O)ccc3c2=O)cs1 returned NOMO-1 viab inactive and PD-1 reverse act inactive.
`Cc1ccc(NC(=O)C23CC4CC(CC(C4)C2)C3)cc1` gave NOMO-1 viab inactive and PD-1 reverse act inactive.
`CO[C@H]1CC(O[C@@H]2/C(C)=C/C[C@@H]3C[C@@H](C[C@]4(CC[C@H](C)[C@@H](C5CCCCC5)O4)O3)OC(=O)[C@@H]3C=C(C)/C(=N/O)[C@H]4OC/C(=C\C=C\[C@@H]2C)[C@]43O)O[C@@H](C)C1O` (stereo not given in full) gave NOMO-1 viab inactive and STK33 kin inh inactive.
CC1CCN(C(=O)c2cc(Cl)ccc2Cl)CC1 was read as NOMO-1 viab inactive, PD-1 reverse act inactive and STK33 kin inh inactive.
Screening C[C@@H]1CCCCO[C@@H](CN(C)CC2CCCCC2)[C@@H](C)CN([C@H](C)CO)C(=O)c2cc(NC(=O)Nc3cccc4ccccc34)ccc2O1 returned NOMO-1 viab 112, PD-1 reverse act inactive and STK33 kin inh inactive.
For CCN(CC(=O)Nc1cccc(OC)c1)S(=O)(=O)c1ccc(Cl)cc1 the results were NOMO-1 viab inactive and STK33 kin inh inactive.
COc1cc(O)c(C(C)=O)c(OC)c1 was read as NOMO-1 viab inactive and STK33 kin inh inactive.
